Compounds with a hit are over-represented: about 2.3% of the library has one in this group of screens.
CHO-K1 Ca ag = M1 agonist counterscreen hit in parental CHO-K1 cells. Fluo-8 calcium fluorescence; scaled to maximal ATP response, vehicle zero. activation, % at 3 µM. hit rate 0.48% among 360,000. AID 602248; in the data active = activation above about 15%;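 note: untransfected CHO-K1 host cells lacking M1 receptor as counterscreen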
M1 antag = antagonists of human M1 muscarinic receptor; CHO-K1 hM1, Fluo-8 calcium fluorescence, ACh EC80 antagonist; hit rate 1.3% among 360,000; inhibition, % at 3 µM; AID 588852;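 active = percent inhibition above its own plate's cutoff, namely the mean of that plate's compound wells plus 3 SD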;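 note: peak over basal fluorescence ratio during 140 s after agonist addition; 0% = ACh EC80 plus DMSO and 100% = DMSO alone without agonist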
Target sequence (P11229 whole entry, looked up): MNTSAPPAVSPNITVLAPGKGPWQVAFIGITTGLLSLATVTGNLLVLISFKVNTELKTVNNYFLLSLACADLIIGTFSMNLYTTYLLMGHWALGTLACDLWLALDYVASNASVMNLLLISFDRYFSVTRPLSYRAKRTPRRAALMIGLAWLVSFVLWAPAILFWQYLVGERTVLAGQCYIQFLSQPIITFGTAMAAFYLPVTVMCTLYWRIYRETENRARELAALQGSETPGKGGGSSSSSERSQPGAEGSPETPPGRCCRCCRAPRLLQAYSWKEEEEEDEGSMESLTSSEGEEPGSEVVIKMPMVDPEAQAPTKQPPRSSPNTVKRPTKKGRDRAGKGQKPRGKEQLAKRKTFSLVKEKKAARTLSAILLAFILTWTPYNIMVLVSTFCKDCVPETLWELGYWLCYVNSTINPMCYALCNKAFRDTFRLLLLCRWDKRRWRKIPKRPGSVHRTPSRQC
CHO-K1 Ca antag = counter-screen for M1 antagonists: effect in parental CHO-K1 cells; ATP-induced calcium, Fluo-8 fluorescence; inhibition, % at 3 µM; hit rate 0.6% among 360,000;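 active = inhibition above a per-plate cutoff, the plate's mean sample inhibition plus 3 SD, cut at about 24% in these data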;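 note: 0% = DMSO plus EC80 ATP and 100% = DMSO alone without ATP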
CHO-K1 Ca PAM = nonselective activator or artifact in parental CHO-K1 calcium assay; hit rate 0.02% among 360,000; ATP EC20, Fluo-8 calcium fluorescence; 0% at ATP EC20, 100% at ATP max; activation, % at 3 µM;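 active = activation above the run cutoff, the mean activation of all test compounds plus 3 SD, cut at about 40% in these data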;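 note: peak over basal fluorescence ratio in a 140 s read after ATP addition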
M1 ag = human M1 muscarinic receptor agonism; activation, % at 3 µM; hit rate 0.33% among 360,000; CHO-K1 hM1, Fluo-8 calcium fluorescence, agonist mode; 0% DMSO, 100% acetylcholine EC100; AID 588814; P11229;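 active = activation above the run's mean compound activation plus 3 SD, cut at about 16% in these data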;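 note: peak over basal fluorescence ratio within a 140 s kinetic read after compound addition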
M1 PAM = positive allosteric modulators of human M1 muscarinic receptor. hit rate 0.088% among 360,000. CHO-K1 hM1, Fluo-8 calcium fluorescence, ACh EC20; 0% = ACh EC20, 100% = maximal ACh. P11229. activation, % at 3 µM; in the data active = activation above about 19%, passing the limit was not always enough
Numbers without * were called inactive.

SMILES | CHO-K1 Ca ag | M1 antag | CHO-K1 Ca antag | CHO-K1 Ca PAM | M1 ag | M1 PAM
CN1CCN(C2=Cc3ccccc3Sc3cc(F)ccc32)CC1 | 1 | 80* | -8 | 17 | -4 | -20
Cc1ccc(O)c(NC(=S)NC(=O)Cc2ccc(Cl)cc2)c1 | 58* | 97* | 90* | -20 | 79* | -26
CCCC[C@@H]1C=C(C(=O)O)[C@H](c2ccc(Cl)cc2)N1S(=O)(=O)c1ccc(C)cc1 | 0 | -6 | 5 | 2 | -8 | 7
CCC1CCCCN1CCCNC(=O)CC1Oc2ccc(C)cc2NC1=O (stereo unspecified) | 0 | 41* | 21 | -10 | -14 | -26
CC(=O)Nc1cccc(-c2nc3ccc(NC(C)=O)cc3s2)c1 | 1 | 5 | -9 | 22 | -5 | 8
CC(=O)n1cc([C@H]2C=C(C(=O)NCc3ccccc3)O[C@@H](OCc3ccc(CO)cc3)C2)c2ccccc21 | 5 | 12 | -11 | 12 | -6 | -8
COc1cc(/C=N/Nc2nc(=O)[nH]nc2C)ccc1O | 0 | -2 | 14 | -4 | -1 | 3
O=C1CC(c2cccs2)CC(O)=C1C=NCCN1CCNCC1 (stereo unspecified) | 0 | 32* | -14 | 5 | 17* | -8
CS(=O)(=O)Nc1ccc(C(=O)NCc2ccccn2)cc1 | 0 | -8 | -8 | 14 | -3 | 3
Cc1c(NC(=S)NC(=O)Cc2ccccc2)cccc1C(=O)O | 0 | -12 | -3 | 10 | -4 | 7
COc1cc(-c2cc3nc(NCCOc4ccccc4)ccn3n2)cc(OC)c1OC | 5 | 10 | -14 | 18 | -3 | -10
CCOC(=O)C(=O)Nc1ccc(OCc2ccccc2)cc1 | 6 | 4 | 2 | -1 | -3 | -2
NS(=O)(=O)c1ccc(NC(=O)/C=C/c2cn(-c3ccccc3)nc2-c2cccc(Cl)c2)cc1 | 0 | -12 | -4 | -5 | -5 | 10
CC[n+]1ccccc1/C=C1\Sc2ccc(C)cc2N1C | 0 | -10 | -15 | 7 | -10 | 12
Cc1ccc(CN2CCC(C)(Oc3ccc(Cl)cc3)C2)cc1 (stereo unspecified) | 0 | -10 | -9 | 15 | -8 | 3
COCC(=O)Nc1ccc(C(C)C)cc1 | 0 | -3 | -6 | 2 | -3 | 2
COc1ccc(C2=NOC(Cn3nc(C(=O)NCc4ccc(C)cc4)cc3-c3ccccc3)C2)cc1 (stereo unspecified) | 5 | 28 | -7 | 9 | -3 | -13
COCc1cc(C)nc(SCC(=O)Nc2ccccc2N2CCOCC2)c1C#N | 0 | -5 | 2 | 12 | -1 | 9
N#CCCN1CCN(CCC#N)c2ccccc21 | 0 | 2 | -4 | -1 | 0 | 0
Cc1noc(C)c1S(=O)(=O)N1CCCC1C(=O)O (stereo unspecified) | 0 | -3 | -11 | 5 | 0 | 14
CC1([N+](=O)[O-])COC(c2cccc3ccccc23)OC1 (stereo unspecified) | 0 | 11 | 26* | -15 | -2 | -9
CN(C)CCCNc1nc(N)c([N+](=O)[O-])c(NCc2ccccc2)n1 | 0 | 52* | 2 | 3 | -10 | -22
Cc1cc(C)c2c(CN3CCN(Cc4ccccc4)CC3)cc(=O)oc2c1 | 17* | 28 | -2 | -4 | -1 | -20
Cc1ncc(C[n+]2csc(CCOC(=O)CC34CC5CC(CC(C5)C3)C4)c2C)c(N)n1 | 1 | -12 | -4 | 19 | -12 | -3
CCC1(c2ccccc2)NC(=O)N(CC(=O)Nc2ccccc2N2CCCC2)C1=O (stereo unspecified) | 5 | -14 | 10 | -8 | 13 | 10
SMILES | CHO-K1 Ca ag | M1 antag | CHO-K1 Ca antag | CHO-K1 Ca PAM | M1 ag | M1 PAM
COc1ccc(COCC(O)CN2CCC(C(N)=O)CC2)cc1OC (stereo unspecified) | 19* | -6 | 10 | 17 | -5 | 10
OCCC1CN(C/C(Cl)=C/c2ccccc2)CCN1C1CCCC1 (stereo unspecified) | 0 | 22* | 3 | -4 | -15 | -30
FC(F)(F)c1cccnc1Oc1ccc(C2=NCCS2)cc1 | 2 | -6 | -9 | 22 | 24* | 1
CCOc1cc(S(=O)(=O)NC2CCCCC2)ccc1F | 24* | 4 | 7 | 10 | -5 | 0
O=C(N/N=C/c1ccc(O)cc1)c1ccc(COc2cc(Cl)ccc2Cl)o1 | 15* | 0 | 14 | 20 | 36* | 0
CC(=O)c1c(C)oc2ccc(N(C(C)=O)S(=O)(=O)c3cccc4cccnc34)cc12 | 12 | 60* | 0 | -9 | 2 | -25
Cc1cc(OCc2cc(C(=O)N3CCN(C)C(=O)[C@@H]3C)no2)cc(C)c1Cl | 15 | 38* | 10 | -10 | 5 | -13
COc1cccc(CN(C)C(=O)c2cccc(S(=O)(=O)NCc3ccccc3)c2)c1OC | 4 | -13 | 1 | 10 | 1 | 6
COc1ccc(OC)c(CC(=O)N2CCc3cc(OC)c(OC)cc3C2)c1 | 2 | -4 | -13 | -9 | -1 | 2
COc1ccc(C2c3c(-c4cc(Cl)c(C)cc4O)n[nH]c3C(=O)N2Cc2cccnc2)cc1OC (stereo unspecified) | 0 | 80* | 2 | 12 | -6 | -21
Nc1c2c(nc3sc4c(c13)CCCCC4)CCCCC2 | 8 | 51* | 2 | 1 | -6 | -24
CN(CC(=O)Nc1ccc(Cl)cc1)C(=O)COc1ncnc2ccccc12 | 0 | 3 | -5 | -21 | -5 | -4
CCN(CC)CCNC(=O)C1c2ccccc2Oc2ccccc21 | 2 | 93* | -11 | 22 | -10 | -30
CCOc1cccc(-c2c(C(=O)N/N=C(\C)c3cccs3)nnn2-c2nonc2N)c1 | 6 | 0 | -17 | 29 | 31* | 4
CCCC(=O)Nc1ccc(NC(=O)c2ccccc2Cl)nc1 | 0 | 22 | 24* | -7 | -2 | -9
COc1ccc(CC(=O)N2CCC(CCC(=O)Nc3ccccc3)CC2)cc1 | 8 | 1 | 24* | -10 | -1 | 2
Cc1cccc2cc3c(N)c(C(=O)Nc4ccc(N5CCOCC5)cc4)sc3nc12 | 6 | 15 | -7 | 5 | 1 | -12
COc1cc(OC)nc(C(NC(=O)C2CCN(Cc3c[nH]c4ccccc34)CC2)c2ccc(Cl)cc2)n1 (stereo unspecified) | 4 | 16 | -3 | 4 | 7 | -8
CCCCn1c(-c2csc3c2CCC(C)C3)n[nH]c1=S (stereo unspecified) | 1 | 47* | -16 | 22 | -8 | -21
CCN(CC)C(=O)[C@H]1CC(CC(=O)NCCC2=CCCCC2)C(=O)N2CCc3c([nH]c4ccc(OC)cc34)[C@]12C (stereo partly specified) | -1 | -10 | -17 | 18 | -8 | 5
CCOC(=O)N1C2c3ccccc3C(c3ccccc32)N1C(=O)OCC | 0 | -11 | -9 | 9 | -5 | 8
CCOC(=O)C1CCN(C(=O)COC(=O)/C=C/c2cccc(OC)c2OC)CC1 | 1 | -9 | -22 | 24 | 19* | 14
C=CCN1C(=O)C(CC(=O)Nc2ccc(OCCC)cc2)N(CCCN2CCN(Cc3ccccc3)CC2)C1=S (stereo unspecified) | -1 | -1 | -12 | 0 | -5 | 11
CC1(c2ccccc2Cl)NC(=O)N(CC(=O)NCc2ccc3c(c2)OCO3)C1=O (stereo unspecified) | 3 | -17 | -14 | 3 | 2 | 29*

From PubChem BioAssay
